Activity calls are given as the source filed them. The calls were made as follows: active = hit-call score of the fitted dose curve at least 0.9, where 1 is the maximum; inactive = score below 0.9.
Tests used:
[1] = read-out: Interleukin-6 (IL6), IL6 (gene 3569); assay: BSK_CASM3C_IL6: BioMAP Diversity Plus: CASM3C Assay for Interleukin-6 (IL6) Biomarker Activity for (AID 2283040); details: primary human coronary artery smooth muscle cells; actives raise or lower the signal
[2] = read-out: Tissue plasminogen activator (tPA), PLAT (gene 5327); assay: BSK_BE3C_tPA: BioMAP Diversity Plus: BE3C Assay for Tissue plasminogen activator (tPA) Biomarker Activity (AID 2283041); details: primary human bronchial epithelial cells; actives raise or lower the signal
In short: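 ELISA read-out of tPA on human primary bronchial epithelial cells, 24 h post-dosing; bidirectional fit vs DMSO negative control/baseline.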

[3] = read-out: Interleukin-8 (IL8), CXCL8 (gene 3576); assay: BSK_CASM3C_IL8: BioMAP Diversity Plus: CASM3C Assay for Interleukin-8 (IL8) Biomarker Activity (AID 2283042); details: primary human coronary artery smooth muscle cells; actives raise or lower the signal;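 also: IL-8 protein level quantified by ELISA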
[4] = read-out: Human Leukocyte Antigen - DR isotype (HLADR), HLA-DRA (gene 3122); assay: BSK_CASM3C_HLADR: BioMAP Diversity Plus: CASM3C Assay for Human Leukocyte Antigen - DR isotype (HLADR) Biomarker Activity (AID 2283043); details: primary human coronary artery smooth muscle cells; actives raise or lower the signal;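 also: cell-surface HLA-DR protein level quantified by ELISA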
[5] = read-out: Macrophage colony-stimulating factor (MCSF), CSF1 (gene 1435); assay: BSK_CASM3C_MCSF: BioMAP Diversity Plus: CASM3C Assay for Macrophage colony-stimulating factor (MCSF) Biomarker Activity (AID 2283044); details: primary human coronary artery smooth muscle cells; actives raise or lower the signal;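 also: M-CSF protein amount quantified by ELISA after 24 h exposure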
[6] = read-out: Low-density lipoprotein receptor (LDLR), LDLR (gene 3949); assay: BSK_CASM3C_LDLR: BioMAP Diversity Plus: CASM3C Assay for Low-density lipoprotein receptor (LDLR) Biomarker Activity (AID 2283045); details: primary human coronary artery smooth muscle cells; actives raise or lower the signal;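 also: LDLR protein level on the cell surface quantified by ELISA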
[7] = read-out: Monocyte Chemoattractant Protein-1 (MCP1), CCL2 (gene 6347); assay: BSK_CASM3C_MCP1: BioMAP Diversity Plus: CASM3C Assay for Monocyte Chemoattractant Protein-1 (MCP1) Biomarker Activity (AID 2283046); details: primary human coronary artery smooth muscle cells; actives raise or lower the signal;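 also: MCP-1 level quantified by ELISA 24 h after dosing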
[8] = BSK_CASM3C_Proliferation: Cell Proliferation Assessment in the BioMAP Diversity Plus: CASM3C Assay (AID 2283047); details: primary human coronary artery smooth muscle cells;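 also: sulforhodamine B total protein stain as relative cell number at 560 nm; sub-confluent cells exposed 48 h before staining; fitted both ways against DMSO so gain or loss of cell number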
[9] = read-out: Monokine induced gamma interferon (MIG), CXCL9 (gene 4283); assay: BSK_CASM3C_MIG: BioMAP Diversity Plus: CASM3C Assay for Monokine induced gamma interferon (MIG) Biomarker Activity (AID 2283048); details: primary human coronary artery smooth muscle cells; actives raise or lower the signal;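 also: MIG protein level measured by ELISA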
[10] = read-out: serum amyloid A (SAA), SAA1 (gene 6288); assay: BSK_CASM3C_SAA: BioMAP Diversity Plus: CASM3C Assay for serum amyloid A (SAA) Biomarker Activity (AID 2283049); details: primary human coronary artery smooth muscle cells; actives raise or lower the signal;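 also: SAA protein level quantified by ELISA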
[11] = BSK_CASM3C_SRB: Viability Assessment in the BioMAP Diversity Plus: CASM3C Assay (AID 2283050); details: primary human coronary artery smooth muscle cells;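 also: total protein by SRB staining as cytotoxicity measure in parallel cultures; cells exposed to compound for 24 h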
[12] = read-out: Thrombomodulin, THBD (gene 7056); assay: BSK_CASM3C_Thrombomodulin: BioMAP Diversity Plus: CASM3C Assay for Thrombomodulin Biomarker Activity (AID 2283051); details: primary human coronary artery smooth muscle cells; actives raise or lower the signal;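 also: thrombomodulin protein level measured by ELISA 24 h after dosing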
[13] = read-out: Tissue Factor, F3 (gene 2152); assay: BSK_CASM3C_TissueFactor: BioMAP Diversity Plus: CASM3C Assay for Tissue Factor Biomarker Activity (AID 2283052); details: primary human coronary artery smooth muscle cells; actives raise or lower the signal;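 also: cell surface tissue factor protein level read by ELISA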
[14] = read-out: Interferon-gamma inducible Protein 10 (IP10), CXCL10 (gene 3627); assay: BSK_hDFCGF_IP10: BioMAP Diversity Plus: hDFCGF Assay for Interferon-gamma inducible Protein 10 (IP10) Biomarker Activity (AID 2283053); details: primary human foreskin fibroblasts; actives raise or lower the signal
In short: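 ELISA read-out of IP-10 (CXCL10) from primary human skin fibroblasts, 24 h after compound addition. Gain or loss of signal versus DMSO baseline, bidirectional curve fitting.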

[15] = read-out: Urokinase-type plasminogen activator receptor (uPAR), PLAUR (gene 5329); assay: BSK_CASM3C_uPAR: BioMAP Diversity Plus: CASM3C Assay for Urokinase-type plasminogen activator receptor (uPAR) Biomarker Activity (AID 2283054); details: primary human coronary artery smooth muscle cells; actives raise or lower the signal;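 also: cell-surface uPAR protein level quantified by ELISA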
[16] = read-out: Vascular cell adhesion molecule 1 (VCAM1), VCAM1 (gene 7412); assay: BSK_CASM3C_VCAM1: BioMAP Diversity Plus: CASM3C Assay for Vascular cell adhesion molecule 1 (VCAM1) Biomarker Activity (AID 2283055); details: primary human coronary artery smooth muscle cells; actives raise or lower the signal;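 also: VCAM-1 protein level quantified by ELISA on the cells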
[17] = read-out: Collagen III, COL3A1 (gene 1281); assay: BSK_hDFCGF_CollagenIII: BioMAP Diversity Plus: hDFCGF Assay for Collagen III Biomarker Activity (AID 2283056); details: primary human foreskin fibroblasts; actives raise or lower the signal
In short: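 Cells: human foreskin fibroblasts, primary. Dosing followed by 24 h incubation, then ELISA for collagen III. Both increases and decreases scored relative to DMSO.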

[18] = read-out: Epidermal growth factor receptor (EGFR), EGFR (gene 1956); assay: BSK_hDFCGF_EGFR: BioMAP Diversity Plus: hDFCGF Assay for Epidermal growth factor receptor (EGFR) Biomarker Activity (AID 2283057); details: primary human foreskin fibroblasts; actives raise or lower the signal
In short: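 ELISA readout of EGFR on human dermal fibroblasts (primary foreskin cells), 24 h post-dosing; bidirectional curve fit vs DMSO baseline, gain or loss of signal scored.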

[19] = read-out: Interleukin-8 (IL8), CXCL8 (gene 3576); assay: BSK_hDFCGF_IL8: BioMAP Diversity Plus: hDFCGF Assay for Interleukin-8 (IL8) Biomarker Activity (AID 2283058); details: primary human foreskin fibroblasts; actives raise or lower the signal
In short: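 IL-8 levels from compound-treated primary human fibroblasts were read by ELISA at 24 h, with DMSO serving as baseline for bidirectional fitting.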

[20] = BSK_hDFCGF_Proliferation: Cell Proliferation Assessment in the BioMAP Diversity Plus: hDFCGF Assay (AID 2283059); details: primary human foreskin fibroblasts;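 also: curves fitted for both rise and fall of signal versus DMSO baseline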
In short: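 This proliferation readout used SRB total-protein staining of human foreskin fibroblasts […], normalized to DMSO with bidirectional curve fitting.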

Measured: AC50

OC[C@H]1O[C@@](CO)(O[C@H]2O[C@H](CO)[C@@H](O)[C@H](O)[C@H]2O)[C@@H](O)[C@@H]1O
inactive: all assays above

O=C(NO)C1(NS(=O)(=O)c2ccc(Oc3ccc(F)cc3)cc2)CCOCC1
inactive: all assays above

Cn1c(=O)c2[nH]cnc2n(C)c1=O
inactive: all assays above

CNC(C)=O
inactive: all assays above

CCc1ccc(O)c(C(C)(C)C)c1
active: [8] 20 µM | [14] 35.2 µM | [17] 20 µM | [19] 36.3 µM | [20] 34.5 µM
inactive: all other assays above

NC(=O)N(O)[C@@H]1COc2cc(OCc3ccccc3)ccc21
active: [16] 10.2 µM
inactive: all other assays above

CCCc1ccccc1
inactive: all assays above

OCCNCCO
inactive: all assays above

CCOC(N)=O
inactive: all assays above

FC(F)C(F)(F)COCC1CO1 (stereo not given)
inactive: all assays above

O=S(=O)(O)CCC(F)(F)C(F)(F)C(F)(F)C(F)(F)C(F)(F)C(F)(F)F
inactive: all assays above

COc1cc2c(c(OC)c1OC)-c1ccc(OC)c(=O)cc1[C@@H](NC(C)=O)CC2
active: [1] 0.148 µM | [4] 0.43 µM | [8] 0.148 µM | [14] 4.08 µM | [16] 0.579 µM | [20] 1 µM
inactive: all other assays above

OC[C@H]1O[C@@H]2O[C@H]3[C@H](O)[C@@H](O)[C@@H](O[C@H]4[C@H](O)[C@@H](O)[C@@H](O[C@H]5[C@H](O)[C@@H](O)[C@@H](O[C@H]6[C@H](O)[C@@H](O)[C@@H](O[C@H]7[C@H](O)[C@@H](O)[C@@H](O[C@H]1[C@H](O)[C@H]2O)O[C@@H]7CO)O[C@@H]6CO)O[C@@H]5CO)O[C@@H]4CO)O[C@@H]3CO
inactive: all assays above

CCCCCCCCCCCCCCCCOS(=O)(=O)O
active: [2] 14.9 µM | [14] 6.13 µM | [17] 18.3 µM | [18] 2.46 µM | [19] 15.5 µM | [20] 5.25 µM
inactive: all other assays above

From PubChem BioAssay (EPA / NIEHS)
